Experimental data as given in the supplement of paper PMC6555819.

How the values were obtained:
Assay in all cases: PBM binding z-score (relative to random genomic background probes); higher = stronger binding; sequences stand for … in GC…GCGATTGACAGCGTAGAATGAAGG
[1] = system: FXR:RXRa (NR concentration 270 nM, RXRa partner concentration 90 nM)
In short: (§1)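 For binding z-scores, the reference was random background probes on custom Agilent 4×180K protein-binding microarrays. These arrays were incubated 1 h with ligand-free nuclear receptor dimers in PBS pH 7.4, 2% milk, 0.02% Triton X-100, 1 mM DTT, 0.2 mg/mL BSA and 0.4 mg/ml salmon testes DNA. Fluorescence was scanned after antibody detection of each partner (one per run) and regression-normalized.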

[2] = system: LXRa:RXRa (NR concentration 270 nM, RXRa partner concentration 90 nM)
In short: as §1

[3] = system: LXRa homodimer (NR concentration 270 nM)
In short: as §1

[4] = system: LXRb:RXRa (NR concentration 270 nM, RXRa partner concentration 90 nM)
In short: as §1

[5] = system: LXRb homodimer (NR concentration 270 nM)
In short: as §1

[6] = system: PPARa:RXRa (NR concentration 270 nM, RXRa partner concentration 90 nM)
In short: as §1

[7] = system: PPARg:RXRa (NR concentration 180 nM, RXRa partner concentration 90 nM)
In short: as §1

[8] = system: PPARg:RXRa 270nM:90nM, anti-RXR (NR concentration 270 nM, RXRa partner concentration 90 nM)
In short: as §1

[9] = system: PPARg:RXRa 30nM:10nM, anti-RXR (NR concentration 30 nM, RXRa partner concentration 10 nM)
In short: as §1

[10] = system: PPARg:RXRa 90nM:30nM, anti-RXR (NR concentration 90 nM, RXRa partner concentration 30 nM)
In short: as §1

[11] = system: PPARg:RXRa DBDmut IVT, anti-RXR (DBD mutation: RXRa K156A/R161A, NR concentration 270 nM, RXRa partner concentration 90 nM)
In short: as §1

[12] = system: PPARg:RXRa IVT, anti-PPARg (NR concentration 270 nM, RXRa partner concentration 90 nM)
In short: as §1

[13] = system: PPARg DBDmut:RXRa IVT, anti-PPARg (DBD mutation: PPARg1 K132A/R137A, NR concentration 270 nM, RXRa partner concentration 90 nM)
In short: as §1

[14] = system: PPARg DBDmut IVT, anti-PPARg (DBD mutation: PPARg1 K132A/R137A, NR concentration 270 nM)
In short: as §1

[15] = system: PPARg homodimer (NR concentration 180 nM)
In short: as §1

[16] = system: PXR:RXRa (NR concentration 270 nM, RXRa partner concentration 90 nM)
In short: as §1

[17] = system: PXR homodimer (NR concentration 270 nM)
In short: as §1

[18] = system: RARa:RXR (NR concentration 270 nM, RXRa partner concentration 90 nM)
In short: as §1

[19] = system: RARa homodimer (NR concentration 270 nM)
In short: as §1

[20] = system: RARb:RXRa (NR concentration 270 nM, RXRa partner concentration 90 nM)
In short: as §1

| Sequence | PBM binding z-score [1] | PBM binding z-score [2] | PBM binding z-score [3] | PBM binding z-score [4] | PBM binding z-score [5] | PBM binding z-score [6] | PBM binding z-score [7] | PBM binding z-score [8] | PBM binding z-score [9] | PBM binding z-score [10] | PBM binding z-score [11] | PBM binding z-score [12] | PBM binding z-score [13] | PBM binding z-score [14] | PBM binding z-score [15] | PBM binding z-score [16] | PBM binding z-score [17] | PBM binding z-score [18] | PBM binding z-score [19] | PBM binding z-score [20] |
| --- | --- | --- | --- | --- | --- | --- | --- | --- | --- | --- | --- | --- | --- | --- | --- | --- | --- | --- | --- | --- |
| TCTAGCAGGCCAGAGGGTCACCCAAGAGGTACGG | 1.31 | 1.35 | -0.606 | 1.36 | -0.868 | 2.83 | 1.73 | 2.84 | 1.92 | 2.71 | 0.386 | 0.974 | -0.634 | -0.348 | 0.411 | 2 | -0.502 | 2.95 | 0.0468 | 2.43 |
| CTACCAAGGTGAACAAGTTCGTTGATTACTATTC | 0.442 | 0.532 | 0.164 | 0.939 | -0.333 | 1.49 | 0.367 | 0.665 | -0.0232 | 0.145 | 2.33 | 2.42 | 0.0227 | 0.729 | 0.895 | 2.81 | 4.46 | 0.986 | 0.313 | 1.55 |
| GTAACAAGGTGAATAGGTCGTTGATGAGTAGGCG | 1.22 | 1.04 | 0.00254 | 0.69 | -0.186 | 2.9 | 2.64 | 2.88 | 1.27 | 2.48 | 3.26 | 3.65 | 0.827 | 0.585 | 1.61 | 1.02 | 0.451 | 2.04 | 0.797 | 2.06 |
| CCTTACGAGTCACTGACAGGTTATAGCATTTGGA | 0.777 | 1.14 | 0.907 | 1.29 | 0.779 | 0.873 | 0.529 | 0.102 | 0.331 | 0.375 | 0.816 | 0.0297 | 1.14 | 0.808 | 1.1 | 0.7 | 0.734 | 1.15 | 1.48 | 0.807 |
| CCTAGCAGGCCAAGGTCACTCAAGCATTTCGCTT | 3.06 | 2.72 | 0.474 | 2.51 | -0.42 | 3.34 | 1.14 | 2.44 | -0.0507 | 1.65 | 2.14 | 1.93 | -1.42 | -0.849 | 1.92 | 3.35 | 0.64 | 3.65 | 0.757 | 3.55 |
| GCGACTGGGGCAATGCAGGTTACCATAAGGTTGG | 0.0254 | 0.655 | -0.566 | 0.504 | -0.824 | 1.78 | 1.65 | 1.26 | -0.113 | 0.69 | 4.37 | 4.53 | -0.0887 | -0.128 | 0.0203 | 0.548 | -0.5 | 0.919 | -0.465 | 0.959 |
| GCTATTAGTTGAAACGGCAACCGAATGATTCTCG | -0.263 | -0.34 | -0.23 | -0.237 | 0.111 | -0.33 | 0.341 | -0.00574 | 0.0955 | 0.0763 | 0.254 | -0.276 | -0.0416 | -0.0923 | 0.137 | -0.267 | 0.122 | -0.411 | -0.177 | -0.226 |
| CTCGAAAGGTCGTGCTCCGGTGAGTATACCAAAC | 5.22 | 3.95 | 0.167 | 3.33 | 0.24 | 4.95 | 2.82 | 4.07 | 0.826 | 2.65 | 0.784 | 1.77 | 0.64 | 0.56 | 2.34 | 3.57 | 0.18 | 4.87 | -0.416 | 4.04 |
